Compounds with a hit are over-represented: about 2.4% of the library has one in this group of screens.
SENP8 block-1: blocks human SENP8 cleavage of Nedd8 substrate | recombinant SENP8, Nedd8 substrate fluorescence | AID 602440 | actives 0.64% (n = 360,000) | inhibition, % at 20 µM | Q96LD8; in the data active = inhibition mostly above about 40%, no sharp cut-off; inactive = mostly below about 27%
SENP7 block: SENP7 protease inhibition; recombinant SENP7, Z-RLRGG-aminoluciferin luminescence, 40 min; inhibition, % at 5 µM; actives 1.5% (n = 330,000); AID 434973;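 active = inhibition above about 50% at the single test dose, limit read from the data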
SENP8 block-2: blocks the human protease SENP8; inhibition, % at 10 µM; actives 1.2% (n = 330,000); purified SENP8, Z-RLRGG-aminoluciferin cleavage, luminescence; AID 2540; Q96LD8; in the data active = inhibition above about 50%
Platelet DG rel: platelet dense granule release activity | human platelet-rich plasma, SFLLRN dense granule ATP release, luminescence | inhibition, %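 (compounds screened at 7.5 µM in platelet-rich plasma)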 | actives 0.22% (n = 300,000);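 active = mean replicate score, as percent of positive control, at or above 50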
SENP6 inh: SENP6 protease inhibition; Recombinant SENP6 catalytic domain, aminoluciferin luminescence; actives 1.8% (n = 330,000); AID 2599; inhibition, % at 10 µM; Q9GZR1;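 active = inhibition above about 50% at the single tested dose, limit read from the data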
Target sequence (Q9GZR1 628-1112 limits assumed): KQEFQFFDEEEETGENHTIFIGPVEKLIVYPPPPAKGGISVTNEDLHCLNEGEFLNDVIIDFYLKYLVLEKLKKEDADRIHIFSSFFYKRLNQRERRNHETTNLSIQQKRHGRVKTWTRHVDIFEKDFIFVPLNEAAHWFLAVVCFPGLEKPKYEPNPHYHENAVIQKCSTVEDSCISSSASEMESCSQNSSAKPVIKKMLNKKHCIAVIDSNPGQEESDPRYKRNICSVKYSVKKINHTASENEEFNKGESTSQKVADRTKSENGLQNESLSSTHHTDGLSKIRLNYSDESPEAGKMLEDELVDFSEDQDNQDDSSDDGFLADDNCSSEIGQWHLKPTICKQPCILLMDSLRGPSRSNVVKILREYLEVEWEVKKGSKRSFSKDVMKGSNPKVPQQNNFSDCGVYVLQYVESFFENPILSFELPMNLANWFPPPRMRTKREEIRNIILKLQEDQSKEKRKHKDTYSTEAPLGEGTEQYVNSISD
SENP8 conf: confirmation of human SENP8 protease inhibitors; shares compounds with SENP8 block-1; purified SENP8, Nedd8-AMC/pro-Nedd8 cleavage fluorescence, 30 min; inhibition, % at 25 µM; actives 15% (n = 1,400); AID 624319; in the data active = inhibition mostly above about 39%, no sharp cut-off; inactive = mostly below about 34%
A number is an active result; i = inactive; nt = not tested or not shown.

SMILES	SENP8 block-1	SENP7 block	SENP8 block-2	Platelet DG rel	SENP6 inh	SENP8 conf
COc1cc(/C=C(/C#N)c2nc3ccccc3[nH]2)ccc1OCC(=O)Nc1ccccc1C	i	i	i	nt	i	nt
O=C(O)C1CC(=O)N(C2CCCCC2)C1c1ccccc1 (centres undefined)	41	i	i	i	i	i
COc1ccc(F)cc1S(=O)(=O)Nc1ccncc1	i	i	i	i	i	nt
COc1cccc(NC(=O)CN(C)C(=O)c2c(C)nn(-c3ccccc3)c2Cl)c1	i	i	i	nt	i	nt
CC(=O)N1CCC(O)(c2ccc3c(c2)OCO3)CC1	i	i	i	i	i	nt
COc1ccc(NC(=O)COc2cc(C)cc(C)c2)cc1S(=O)(=O)N1CCCCC1	i	i	i	i	i	nt
CC(C)c1[nH]nc2c1C(C(C)C)C(C#N)=C(N)O2 (centres undefined)	40	i	i	i	i	i
O=[N+]([O-])c1ccc(N2CCN(Cc3ccccc3)CC2)c2c1no[n+]2[O-]	42	nt	nt	nt	nt	83
CCOCCSc1nc2c(c(=O)[nH]c(=O)n2C)n1CCCc1ccccc1	44	i	i	i	i	i
O=[N+]([O-])c1ccc(Cl)cc1NCc1cccnc1	51	i	i	i	i	i
COc1cc(CNn2nnnc2N)ccc1OCc1c(Cl)cccc1Cl	43.7	i	i	i	i	i
Clc1ss/c(=N\c2ccccn2)c1Cl	49	i	i	i	i	i
CC1=NN(c2ccc(C)cc2C)C(=O)C1C(c1cccc(O)c1)C1C(=O)N(c2ccc(C)cc2C)N=C1C (centres undefined)	60.3	i	i	i	i	43.6
Cc1cc(C)c2c(c1)/C(=N/Nc1ccc(S(N)(=O)=O)cc1[N+](=O)[O-])CCC2	53	i	i	i	i	i
Cc1ccc(N/C=C/c2onc(C)c2[N+](=O)[O-])cc1	53.5	77.8	i	i	59.6	i
O=[N+]([O-])c1ccc(N2CCOCC2)cc1NCc1ccccc1	42	i	i	nt	i	i
Cc1ccc(N2C(=O)[C@@H]3[C@H](C2=O)C2c4ccccc4C=CN2[C@@H]3C(=O)c2ccco2)cc1 (some centres undefined)	48.7	nt	nt	nt	nt	89.2
COc1ccc(N2CC(C(=O)N3CCN(S(=O)(=O)c4ccc(F)c(F)c4)CC3)CC2=O)c(OC)c1 (centres undefined)	i	nt	nt	nt	nt	nt
CSc1cccc(NC(=O)Cn2cccc2)c1	i	i	i	i	i	nt
O=C(NCc1ccc2c(c1)OCO2)c1ccc(CN2CCc3ccccc3C2)cc1	42	i	i	i	i	i
Nc1ccccc1O	58	i	i	nt	i	i
O=[N+]([O-])c1cccnc1Oc1ccccc1F	i	i	i	i	i	nt
CN(CC(=O)Nc1ccccc1Cl)C(=O)COC(=O)c1cccs1	i	i	i	nt	i	nt
CC(C)(C)C(=O)NCCCc1nc2ccccc2n1CCCOc1ccc(Cl)cc1	41	i	i	i	i	i
CCC(C)[C@H](NC(=O)N1CC(=O)Nc2ccccc21)C(=O)N[C@H](Cc1ccccc1)C(=O)O (some centres undefined)	41.1	i	i	i	i	i
SMILES	SENP8 block-1	SENP7 block	SENP8 block-2	Platelet DG rel	SENP6 inh	SENP8 conf
COc1cc(C(=O)Nc2ccc3nc4n(c(=O)c3c2)CCCC4)ccc1Br	i	i	i	i	i	nt
O=C(Nc1cccc(C(F)(F)F)c1)c1cc[n+]([O-])cc1	i	i	i	i	i	nt
Cc1cc(=O)[nH]c(N/N=C/c2ccccc2Cl)n1	i	i	i	i	i	nt
COc1ccccc1NC(=O)COc1ccc(/C=N/NS(=O)(=O)c2ccc(C)cc2)cc1	47	i	i	i	i	i
CCC(=O)Nc1cccc2cccnc12	i	i	i	i	i	nt
Cc1ccc2sc(NNC(=O)c3cc(=O)c4ccccc4o3)nc2c1C	66	i	94	i	96	i
CC(=O)Nc1cc2c(cc1Br)OCCO2	47	i	i	i	i	i
COC(=O)C(N)CCCCN (centres undefined)	43	i	i	i	i	i
O=C1CC(SC(=S)C2CCCC2=O)C(=O)N1 (centres undefined)	41	nt	nt	nt	nt	i
CCCOc1ccc(/C=N/NC(=S)Nc2ccccc2[N+](=O)[O-])c(O)c1	nt	nt	nt	i	nt	nt
O=C(CN1C(=O)c2ccccc2S1(=O)=O)NCc1ccco1	i	i	i	i	i	nt
CCCC1CCC(=NNC(=O)CNc2ccc(OC)cc2)CC1 (centres undefined)	59	i	i	i	i	i
O=C(NC1CCCCC1)C(c1ccccc1)N(Cc1ccco1)C(=O)c1csnn1 (centres undefined)	i	i	i	i	i	nt
CC(=O)Nc1ccc(NC(=O)CSc2nc3[nH]ncc3c(=O)n2-c2ccccc2)cc1	i	i	i	i	i	nt
CCOC(=O)c1c(S(=O)(=O)NCC(=O)Nc2ccc(F)cc2F)c(C)n(C)c1C	i	i	i	i	i	nt
CC(C)N1C(=O)CCC1C(=O)N1CCCc2ccccc21 (centres undefined)	41	i	i	i	i	67
O=C(O/N=C\c1ccc(N2CCCCC2)c([N+](=O)[O-])c1)c1ccc(Cl)cc1Cl	49	i	i	i	i	i
Cc1ccc(Nc2nc(-c3ccc(F)cc3)cs2)nc1	i	i	i	i	i	nt
COC(=O)CNC(=O)c1ccccc1	51	i	i	i	i	i
CCOC(=O)/C(=N/Nc1ccccc1)N1CCCc2ccccc21	43	i	i	i	i	i
O=[N+]([O-])c1ccc(N/N=C/c2sc(N3CCOCC3)nc2-c2ccccc2)c(S(=O)(=O)Nc2ccc(Cl)cc2)c1	52.7	nt	nt	i	nt	i
Cc1nnc(SCc2cccc([N+](=O)[O-])c2)s1	i	i	i	i	i	nt
C=C(C(=O)O)C1CCC2(C)CCCC(C)(O)C2C1 (centres undefined)	47.9	i	i	i	i	i
O=C(O)CCc1ccc(-c2ccc(Br)cc2)n1NC(=O)c1ccc([N+](=O)[O-])cc1	44.1	i	i	i	i	i
Cc1ccc(S(=O)(=O)N2C[C@H]3[C@H]4C(=O)N(c5ccccc5)C(=O)[C@H]4CC(=O)[C@H]3[C@@H]2c2ccccc2F)cc1	50	nt	nt	nt	nt	i
SMILES	SENP8 block-1	SENP7 block	SENP8 block-2	Platelet DG rel	SENP6 inh	SENP8 conf
CC(C)=CCc1c(O)cc2c(c1O)C(=O)CC(c1ccccc1)O2 (centres undefined)	42	i	i	i	i	i
COc1cccc(CNC(=O)Cn2c(=O)c3cccn3c3ccccc32)c1	i	i	i	i	i	nt
O=C(CSc1nc2cc(Cl)ccc2s1)NCc1ccc2c(c1)OCO2	44	i	i	i	i	i
CC[C@]12c3[nH]c4ccccc4c3CCN1C(=O)C(CC(=O)NCCC1=CCCCC1)C[C@@H]2C(=O)N1CCN(C(=O)C2CC2)CC1 (some centres undefined)	i	i	i	nt	i	nt
O=[N+]([O-])c1ccc(N/N=C/c2sc(N3CCOCC3)nc2-c2ccccc2)c(S(=O)(=O)Nc2ccccc2Cl)c1	46.2	nt	nt	nt	nt	i
O=C(Nc1ccc(Cl)cc1)c1ccc(CN2CCc3ccccc3C2)cc1	47	i	i	i	i	i
O=C(NCCCN1CCCC1=O)C1CCC(CNS(=O)(=O)c2ccc(Cl)cc2)CC1 (centres undefined)	i	i	i	i	i	nt
